Hits are enriched below; roughly 12% of the tested compounds scored in any of these assays.
AmpC no deterg – qHTS Inhibitors of AmpC Beta-Lactamase (assay without detergent). P00811. AmpC nitrocefin hydrolysis, absorbance 480 nm, 0.0001% Triton. Potency, µM (highest dose often 57.1 µM), for inactives: at the highest dose activity change, negative = inhibition, usual class: inhibitors. actives 0.52% (n = 330,000). AID 485341, 2010;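 further: plate controls were no compound for no effect and no enzyme for full effect; nearly all actives have a fitted effect of over 20% in size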
Target sequence (P00811 whole entry, looked up): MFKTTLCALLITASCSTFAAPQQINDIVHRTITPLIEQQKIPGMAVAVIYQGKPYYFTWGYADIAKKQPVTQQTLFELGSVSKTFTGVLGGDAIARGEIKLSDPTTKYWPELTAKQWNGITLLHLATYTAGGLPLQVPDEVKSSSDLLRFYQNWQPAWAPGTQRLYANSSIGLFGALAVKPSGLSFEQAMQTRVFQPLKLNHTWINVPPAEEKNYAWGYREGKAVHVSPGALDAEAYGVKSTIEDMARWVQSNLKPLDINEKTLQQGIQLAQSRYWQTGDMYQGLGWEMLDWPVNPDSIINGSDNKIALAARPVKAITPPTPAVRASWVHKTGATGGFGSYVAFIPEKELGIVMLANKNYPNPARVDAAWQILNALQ
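20 mM phosphate pH 7.0 + 0.01% (detergent screen) or 0.0001% Triton X-100; 5.3 nM AmpC reagent; cpd preinc 15 min RT; nitrocefin (800 uM stock) to start; A480 q20 s × 4 min; Activity was normalised to no-enzyme and no-compound control wells.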
SARS PLP yeast – qHTS of Yeast-based Assay for SARS-CoV PLP; S. cerevisiae expressing SARS-CoV PLpro, growth rescue; Potency, µM (doses to about 32.9 µM), without a hit: at the top dose activity, positive = growth rescue, most hits filed as activators; actives 0.19% (n = 330,000); calls by dose curve; further: 0% is about no effect; nearly all actives have a fitted effect of over 55% in size
Pf growth 96h – Primary qHTS for delayed death inhibitors of the malarial parasite plastid, 96 hour incubation; P. falciparum luciferase reporter growth, 96 h; Potency, µM (top dose mostly 28.7 µM), inactives show at the top dose activity change, negative = inhibition, hits mostly inhibitors; actives 6.9% (n = 320,000); further: on the % scale 0 is the no-effect control and ±100 the full control effect
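Compounds incubated with erythrocytes infected by luciferase-expressing P. falciparum (2% hematocrit, 0.05% parasitemia final) for 96 hours, 37 C in 5% CO2. Growth inhibition scored as decreased luciferase luminescence.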
Pf growth 48h – Primary qHTS for delayed death inhibitors of the malarial parasite plastid, 48 hour incubation | P. falciparum luciferase growth in erythrocytes, 48 h | Potency, µM (highest dose often 28.7 µM), for the others: top-dose activity change, negative = inhibition, usual class: inhibitors | AID 504832, 2011 | actives 5.9% (n = 310,000); further: on the % scale 0 is the no-effect control and ±100 the full control effect
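A one-generation exposure of luciferase-tagged malaria parasites in RPMI 1640/Albumax erythrocyte culture, 37 C and 5% CO2. Inhibition is inferred from decreased luminescence after adding detection reagent.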
AmpC detergent – qHTS Inhibitors of AmpC Beta-Lactamase (assay with detergent) | P00811 | AmpC hydrolysis of nitrocefin, absorbance 480 nm, 0.01% Triton | Potency, µM (top dose mostly 114 µM), inactives show top-dose activity change, negative = inhibition, usual class: inhibitors | actives 0.041% (n = 370,000) | AID 485294, 2010;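 further: 0% = no-compound wells and -100% = no-enzyme wells; nearly all actives have a fitted effect of over 25% in size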
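20 mM phosphate pH 7.0 + 0.01% (detergent screen) or 0.0001% Triton X-100; 5.3 nM AmpC reagent; cpd preinc 15 min RT; nitrocefin (800 uM stock) to start; A480 q20 s × 4 min; Activity was normalised to no-enzyme and no-compound control wells.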
Sm TGR inh – qHTS Assay for the Inhibitors of Schistosoma Mansoni Peroxiredoxins. Potency, µM (doses to about 114 µM), for inactives: top-dose activity change, negative = inhibition, actives largely listed as inhibitors. purified TGR, DTNB reduction, TNB absorbance 405 nm. actives 3% (n = 360,000). Schistosoma mansoni thioredoxin glutathione reductase (TGR), Q962Y6; further: on the % scale 0 is the no-effect control and ±100 the full control effect; nearly all actives have a fitted effect of over 60% in size
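Kinetic colorimetric format: TGR-catalysed, NADPH-driven DTNB reduction monitored via TNB absorbance. Enzyme dispensed at 20 nM; compound exposure 15 min at room temperature before reaction start.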
The depositor's hits bear a star; ? = inconclusive; nt = not tested or not shown; [ ] = dose if it differs, or a comment. Unless noted, the call rests on the fitted dose curve; in most records, active means well fitted curve in the direction sought with a large enough effect; inconclusive means small, poorly fitted or top-dose-only effect, or another doubt; inactive means no such curve, though single readings can be large; an effect the other way counts as inactive or inconclusive. Potency means the concentration at half of the fitted maximal effect.

SMILES	AmpC no deterg	SARS PLP yeast	Pf growth 96h	Pf growth 48h	AmpC detergent	Sm TGR inh
CCN1CC2([N+](=O)[O-])C=CC(=O)C([N+](=O)[O-])(C1)C2CC(=O)c1ccccc1 (configuration not stated)	-27%	-4%	nt	-4%	2%	13µM*
CCOc1ccccc1N(CC(=O)NC1CCCCC1)S(=O)(=O)c1ccc(C)cc1	61%	5%	24%	12µM*	-3%	29%
COc1cccc(N2C(=O)C(CC(=O)Nc3ccccc3)N(CCc3sccc3C)C2=O)c1 (configuration not stated)	nt	nt	nt	nt	8%	1%
Cc1cc(C)c(OCC(=O)OCCNC(=O)c2cccnc2)c(C)c1	-17%	24%	-1%	7%	?	35µM*
CCOc1ccc2nc(NC(NC(=O)CC)(C(=O)OC)C(F)(F)F)sc2c1 (configuration not stated)	-2%	6%	-6%	-19%	-17%	7%
O=C(O)CCCNc1cc(N2CCN(C(=O)c3ccco3)CC2)c2noc3c2c1C(=O)c1ccccc1-3	47%	-14%	?	?	1%	6.3µM*
COC(=O)CSc1nc2ncc(Cl)cc2[nH]1	-2%	-2%	13µM*	25%	-1%	-14%
CCOC(=O)[C@H]1[C@H]2COc3cc(OC)ccc3[C@@H]2N2C(=O)c3ccc(C)cc3NC(=O)[C@@]12C	-20%	0%	?	?	1%	4%
Clc1ccccc1/C=C/c1nc(-c2ccccn2)no1	67%	-3%	67%	2.1µM*	-6%	18%
O=C(Nc1ccccc1C(F)(F)F)N1CCOc2ccc(Cl)cc21	nt	nt	nt	nt	-3%	1%
Nc1c(C(=O)N/N=C/c2cccnc2)oc2nc(-c3ccccc3)cc(-c3ccco3)c12	-8%	2%	?	?	-1%	?
O=C1CSc2ccc(S(=O)(=O)N3CCN(c4ccccc4F)CC3)cc2N1	-30%	0%	13µM*	?	0%	-10%
CCN(CC)C(=O)c1cc(-c2ccc3c(c2)OCO3)on1	-2%	1%	?	160%	2%	-13%
CCCCN(C)C(=O)Cn1cnc2sc(C)c(S(=O)(=O)N3CCN(c4ccccc4OC)CC3)c2c1=O	1%	-7%	3%	12µM*	2%	2%
Cc1ccccc1OC(=O)CSc1nnc(-c2ccc3c(c2)OCO3)o1	nt	nt	nt	nt	30%	0%
Cc1ccc(-c2c(C(=O)N/N=C/c3ccoc3)nnn2-c2nonc2N)cc1	-41%	4%	3.3µM*	9.3µM*	-3%	4%
CC(=O)Nc1ccc(NC(=O)C(C)OC(=O)C2(c3ccc(Cl)cc3)CCCC2)cc1 (configuration not stated)	63%	4%	12µM*	9.3µM*	-13%	-1%
CCOc1ccc(C(CCc2ccccc2)NC(=O)c2ccccc2F)cc1OCC (configuration not stated)	59%	2%	1.5µM*	nt	2%	-17%
O=C(N/N=C/c1cn(-c2ccccc2)nc1-c1ccc(F)cc1)c1ccc2c(c1)OCO2	-34%	1%	13µM*	?	-1%	10%
CCOc1cc(/C=C2\C(=N)N3N=C(CC)SC3=NC2=O)ccc1OCCOc1ccc(NC(C)=O)cc1	-18%	1%	2.6µM*	?	0%	2%
Cc1cc(NC(=O)Cn2c(=O)c3c(ncn3CC(C)C)n(Cc3ccccc3)c2=O)no1	0%	-1%	4.7µM*	8.3µM*	-10%	0%
CCOc1ccc(Nc2c3ccccc3nc3ccccc23)cc1	-13%	-5%	2.1µM*	2.9µM*	-3%	4%
COc1ccccc1NC(=S)Nc1cccc2cnccc12	-19%	-4%	0%	5%	?	?
CCOC(=O)C1=C(O)/C(=C/c2ccc(OCC(=O)O)c(OCC)c2)SC1=Nc1ccccc1	15%	-1%	?	?	-4%	-5%[57.1 µM]
Cc1ccc(CC2C(=O)N(c3ncccn3)C(=O)C2C)cc1 (configuration not stated)	-3%	3%	0.83µM*	nt	-12%	0%
SMILES	AmpC no deterg	SARS PLP yeast	Pf growth 96h	Pf growth 48h	AmpC detergent	Sm TGR inh
O=C(c1ccc2c(c1)CCN2S(=O)(=O)c1ccccc1)N1CCN(c2ccccc2F)CC1	-5%	-2%	20%	21%	-6%	8%
CN(C(=O)COc1ncnc2sccc12)c1ccccc1	-15%	-3%	13%	3%	5%	-2%
Cc1ccc(-c2cn(-c3ccccc3)c(=S)[nH]2)cc1C	-46%	-4%	?	nt	-6%	-12%
COc1cc([N+](=O)[O-])cc(/C=N/NC(=O)Cn2nccc2C)c1O	-12%	5%	39%	6%	4%	1%
COc1ccccc1NC(=S)NC(NC(=O)CC(C)C)C(Cl)(Cl)Cl (configuration not stated)	-17%	1%	?	15µM*	-5%	1%
Cc1nn(-c2ccc(Cl)cc2)c2sc(C(=O)N3CCN(C(=O)c4ccco4)CC3)cc12	-33%	-1%	10µM*	7%	?	2%
O=C(NC1CCN(C(=O)Nc2cccc(F)c2)CC1)C1CCCCC1	-12%	1%	12µM*	-4%	-1%	-13%
COc1ccc(OC)c(CCNC(=O)c2cnn(-c3ccccc3Cl)c2C2CCN(C(=O)OC(C)(C)C)CC2)c1	nt	nt	nt	nt	11%	9%
Cc1nonc1NC(=O)c1ccc(Cl)c(S(=O)(=O)N2CCCCC2)c1	-39%	1%	2.6µM*	-6%	6%	10%
CCN(Cc1ccccc1)C(=O)Cn1cnc2c1c(=O)n(C)c(=O)n2C	-3%	2%	-7%	13%	4%	13%
[O-]/C(=C(\C(=S)Nc1ccc(SC(F)F)cc1)[n+]1ccccc1)c1cc(Cl)ccc1Cl	-22%	-4%	-11%	-14%	16%	5%
COc1cccc(-n2cc(C(=O)NCCCOC(C)C)c3ccccc3c2=O)c1	11%	-1%	-10%	9%	2%	6%
N=c1n(CCN2CCCCC2)c2ccccc2n1CC(O)COc1ccccc1 (configuration not stated)	26%	10%	50%	?	-9%	16%
Cc1ccc(Cl)cc1NC(=O)Nc1cccc(OCc2cc(=O)n3ccccc3n2)c1	nt	nt	nt	nt	-8%	2%
CCn1ccnc1[C@@H]1C[C@H]2CN(Cc3cccc(Cl)c3)C(=O)[C@]23CCCN13	22%	1%	-14%	-1%	5%	1%
